Potency data for eleven compounds are collected here from PubChem BioAssay (Tox21).

The target of assay [1] is Gonadotropin-releasing hormone receptor (Homo sapiens) (UniProt P30968). Put plainly: Human gonadotropin-releasing hormone receptor (GnRHR) small molecule agonists, calcium flux assay in GnRHR-HEK293 cells (AID 1920063). Further: nearly all actives have a fitted effect of over 35% in size. The procedure, abridged:
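Tox21-format agonist screen using human GnRHR-expressing HEK293 cells and a fluorescent calcium dye; kinetic 3-min fluorescence reading after compound addition, 15-point concentration series run in triplicate.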
For orientation: Calcium assays in cells follow changes in intracellular calcium, usually with a dye or a luminescent sensor.

Assay [2] is described as follows: G protein-coupled receptor (GPCR) small molecule agonists, calcium flux assay: HEK293 wild type cell line counter screen (AID 1920065). The procedure, abridged: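 In this agonist-mode screen, ATP is the positive control and DMSO the vehicle. Cells grow 18 h before a 1 h dye incubation at 37 C; signal is taken at Ex/Em 480/540 over 3 min.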
Assay [3] in a line: p53 small molecule agonists, cell-based qHTS assay with human liver microsomes (AID 1963577).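 Further: p53 response element beta-lactamase reporter cells with liver microsomes plus NADPH.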 The procedure, abridged:
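Metabolically competent format: test substances, human liver microsomes and NADPH (both 0.5 mg/mL final) incubated with p53RE-bla cells 16 h at 37 C. Beta-lactamase reporter signal then quantified by fluorescence.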

The nature of assay [4]: p53 small molecule agonists, cell-based qHTS assay with rat liver microsomes (AID 1963578). Summed up:
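Each plate received p53RE-bla cells, then compound, then rat liver microsomes and NADPH (both 0.5 mg/mL final). Plates were held 16 h at 37 C, and beta-lactamase activity was detected with LiveBLAzer over 2 h.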

A short description of assay [5]: p53 small molecule agonists, cell-based qHTS assay with human liver microsomes: qHTS cell viability counter screen (AID 1963579). Further: nearly all actives have a fitted effect of over 45% in size. The procedure, abridged: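 Tox21 library compounds, delivered from DMSO stocks, were tested on p53RE-bla cells together with 0.5 mg/mL human liver microsomes and 0.5 mg/mL NADPH (final) over 16 h at 37 C; CellTiter-Glo luminescence served as the cytotoxicity measure.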
For orientation: In qHTS, concentration-response curves come from the screen itself.

A short description of assay [6]: p53 small molecule agonists, cell-based qHTS assay with rat liver microsomes: qHTS cell viability counter screen (AID 1963580). Further: nearly all actives have a fitted effect of over 45% in size. Summed up: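 p53RE-bla HCT-116 cells were exposed 16 h at 37 C to compounds with rat liver microsomes (0.5 mg/mL) and NADPH (0.5 mg/mL). Viability was measured in the same wells as ATP content by CellTiter-Glo luminescence.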
A short description of assay [7]: p53 small molecule agonists, cell-based qHTS assay: qHTS cell viability counter screen (AID 1963581). Further: nearly all actives have a fitted effect of over 45% in size. The procedure, abridged: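 Compounds are pinned onto HCT-116 p53RE-bla cells and left 16 h at 37 C. Following the reporter FRET read, ATP is quantified by CellTiter-Glo luminescence after 30 min at room temperature.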
The nature of assay [8]: p53 small molecule agonists, cell-based qHTS assay (AID 1963582; active means well fitted activation curve with a large enough effect in the signal ratio in the repeat runs, not every such curve was filed as active; the % refers to the signal ratio). Summed up:
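Agonist activity was scored from beta-lactamase FRET fluorescence in p53RE-bla cells treated 16 h at 37 C with compounds in DMSO, substrate incubation being 2 h at room temperature.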

Assay [9] addresses 5-hydroxytryptamine receptor 2A (Homo sapiens) (UniProt P28223). Put plainly: 5-hydroxytryptamine receptor 2A (HTR2A) small molecule antagonists, cell-based qHTS assay (AID 1963586). Further: nearly all actives have a fitted effect of over 45% in size. Summed up: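 Antagonist-mode intracellular calcium assay: DOI (4 nM) added after 5 min compound pre-incubation at room temperature to dye-loaded HTR2A-CHO cells. Fluorescence followed for 3 min, sampled every second.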

For assay [10] the target is unchanged. Put plainly: 5-hydroxytryptamine receptor 2A (HTR2A) small molecule agonists, cell-based qHTS assay (AID 1963587). Further: nearly all actives have a fitted effect of over 30% in size. The procedure, abridged: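 CHO cells stably expressing human HTR2A, plated 18 h, loaded with calcium dye 1 h at 37 C. Agonist mode: compounds added and intracellular calcium fluorescence recorded kinetically for 2 min at 1 sec intervals.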
For assay [11], the target named is Muscarinic acetylcholine receptor M1 (Homo sapiens) (UniProt P11229). The experiment in a line: Cholinergic receptor muscarinic 1 (CHRM1) small molecule antagonists, cell-based qHTS assay (AID 1963588). Further: nearly all actives have a fitted effect of over 40% in size. Summed up:
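CHRM1-CHO calcium-flux assay, antagonist mode. Cells were seeded 18 h, dye-loaded 1 h at 37 C and given compound for 5 min at RT, then acetylcholine was added at 50nM. FDSS fluorescence was read 3 min; 15 concentrations, three runs.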

For assay [12] the target is unchanged. Put plainly: Cholinergic receptor muscarinic 1 (CHRM1) small molecule agonists, cell-based qHTS assay (AID 1963589). Further: nearly all actives have a fitted effect of over 35% in size. Summed up: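 Stable CHRM1-CHO cells (human receptor) were incubated 18 h, dye-loaded for 1 h at 37 C and exposed to test compounds for agonist activity, with calcium-dependent fluorescence followed kinetically.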
Assay [13] can be described thus: cAMP Responsive Elements (CRE) small molecule agonists, cell-based qHTS assay (AID 1963590). Summed up:
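FRET-based beta-lactamase readout (LiveBLAzer B/G, 2 h RT) quantified CRE activation in HEK 293T CRE-bla cells after 3 h treatment with DMSO-dissolved compounds.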

A short description of assay [14]: cAMP Responsive Elements (CRE) small molecule antagonists, cell-based qHTS assay (AID 1963591; active means well fitted inhibition curve with a large enough effect in the signal ratio in the repeat runs, not every such curve was filed as active; the % refers to the signal ratio). Summed up: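 qHTS in CRE-bla HEK 293T cells: compound in DMSO, then 0.25 uM NKH477 (final), 3 h at 37 °C/5% CO2; beta-lactamase FRET read-out after 2 h substrate incubation.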
Assay [15] has as its target Beta-2 adrenergic receptor (Homo sapiens) (UniProt P07550). Put plainly: Adrenergic beta2 receptor (ADRB2) small molecule antagonists, cell-based qHTS assay (AID 1963592). Further: nearly all actives have a fitted effect of over 50% in size. Further: potency means the concentration at half of the fitted maximal effect. Summed up: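 Cells (CHO, stable ADRB2 overexpression) incubated 18-20hr at 37C; compounds added from DMSO; agonist mix (1nM isoproterenol, 100uM IBMX, 25uM Ro-20-1724) added; 0.5hr RT; d2-cAMP and anti-cAMP-cryptate added; 1hr RT; 665/615 nm read.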

The target of assay [16] is D(2) dopamine receptor (Homo sapiens) (UniProt P14416). Put plainly: Dopamine D2 receptor (DRD2) small molecule agonists, cell-based qHTS assay (AID 1963594). Further: nearly all actives have a fitted effect of over 35% in size. Summed up: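 HEK293 cells stably expressing human DRD2, pre-treated with PDE inhibitor Ro20-1724 (0.1 mM final) and compound 10 min at room temperature, then stimulated with NKH477 (200nM […]) for 30 min. cAMP read by HTRF (665/620 nm).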
D(2) dopamine receptor (Homo sapiens), sequence (P14416 whole entry, looked up): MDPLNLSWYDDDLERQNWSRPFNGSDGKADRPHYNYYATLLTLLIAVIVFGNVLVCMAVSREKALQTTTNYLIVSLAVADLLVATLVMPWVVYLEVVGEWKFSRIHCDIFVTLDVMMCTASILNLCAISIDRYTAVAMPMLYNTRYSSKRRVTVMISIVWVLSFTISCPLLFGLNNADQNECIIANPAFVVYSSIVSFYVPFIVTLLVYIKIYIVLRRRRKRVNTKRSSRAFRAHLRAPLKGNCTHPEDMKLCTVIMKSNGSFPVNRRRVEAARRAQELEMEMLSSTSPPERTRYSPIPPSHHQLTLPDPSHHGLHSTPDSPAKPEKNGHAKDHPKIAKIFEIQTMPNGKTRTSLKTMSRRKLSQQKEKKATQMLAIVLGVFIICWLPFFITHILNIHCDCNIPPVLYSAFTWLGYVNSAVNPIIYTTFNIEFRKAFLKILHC

Assay [17] has the same target. Put plainly: Dopamine D2 receptor (DRD2) small molecule antagonists, cell-based qHTS assay (AID 1963595; active means well fitted inhibition curve with a large enough effect in the signal ratio in the repeat runs, with a control signal flat; the % refers to the signal ratio; further: potency means the concentration at half of the fitted maximal effect). The procedure, abridged:
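Readout: HTRF cAMP, cAMP-d2 competing with cellular cAMP for anti-cAMP cryptate, read after 1 h. Cells: DRD2-HEK293. Conditions: 0.1 mM Ro20-1724, 12 nM quinpirole, 200 nM NKH477, 30 min RT.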

For assay [18], the target named is KiSS-1 receptor (Homo sapiens) (UniProt Q969F8). The experiment in a line: Human kisspeptin (KISS1R) small molecule agonists, calcium flux assay in KISS1R-HEK293 cells (AID 1920064; active means well fitted activation curve with a large enough effect in the repeat runs). Summed up: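 Intracellular calcium mobilization in KISS1R-HEK293 cells was recorded by fluorescence (Ex/Em 480/540) for 3 min following compound addition to cells pre-loaded 1 h with calcium dye.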
KiSS-1 receptor (Homo sapiens), sequence (Q969F8 whole entry, looked up): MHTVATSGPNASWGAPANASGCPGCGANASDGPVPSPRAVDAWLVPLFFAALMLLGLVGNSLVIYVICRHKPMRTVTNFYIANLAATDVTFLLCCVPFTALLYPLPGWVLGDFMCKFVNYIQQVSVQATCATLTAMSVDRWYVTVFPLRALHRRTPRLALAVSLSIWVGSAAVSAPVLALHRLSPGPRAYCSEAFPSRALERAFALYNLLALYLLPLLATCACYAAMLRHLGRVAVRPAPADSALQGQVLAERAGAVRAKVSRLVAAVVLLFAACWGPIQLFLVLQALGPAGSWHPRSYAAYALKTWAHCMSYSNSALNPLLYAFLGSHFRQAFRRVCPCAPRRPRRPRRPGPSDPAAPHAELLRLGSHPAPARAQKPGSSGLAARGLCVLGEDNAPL

Assay [19] has as its target Beta-2 adrenergic receptor (Homo sapiens) (UniProt P07550). Put plainly: Adrenergic beta2 receptor (ADRB2) small molecule agonists, cell-based qHTS assay (AID 1963593).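 Further: CHO cells stably overexpressing human ADRB2.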 The procedure, abridged: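 CHO cells stably over-expressing ADRB2 were plated overnight at 37C, then dosed with compounds plus a stimulation mix containing 100uM IBMX and 25uM Ro-20-1724 for 0.5hr at room temperature. cAMP was measured by HTRF competition, 1hr.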

Inconclusive results are not listed. Some structures have more than one record in an assay (separate samples or runs), and their calls can disagree. Active and inactive are the calls of the source. Unless noted, the call rests on the fitted dose curve.

5-hydroxytryptamine receptor 2A (Homo sapiens), sequence (P28223 whole entry, looked up): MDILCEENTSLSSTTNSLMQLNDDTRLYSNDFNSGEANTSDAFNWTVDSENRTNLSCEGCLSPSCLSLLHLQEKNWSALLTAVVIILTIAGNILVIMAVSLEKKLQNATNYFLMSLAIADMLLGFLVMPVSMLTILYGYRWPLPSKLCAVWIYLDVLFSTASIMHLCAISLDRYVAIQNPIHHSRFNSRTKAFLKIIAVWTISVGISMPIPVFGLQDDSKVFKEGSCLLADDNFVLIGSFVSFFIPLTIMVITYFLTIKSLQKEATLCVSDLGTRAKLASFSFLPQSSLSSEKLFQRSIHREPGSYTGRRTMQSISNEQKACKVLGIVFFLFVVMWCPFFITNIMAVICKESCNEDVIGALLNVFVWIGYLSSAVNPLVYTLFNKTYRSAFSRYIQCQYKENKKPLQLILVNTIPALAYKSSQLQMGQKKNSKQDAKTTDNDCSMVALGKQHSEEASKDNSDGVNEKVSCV
Muscarinic acetylcholine receptor M1 (Homo sapiens), sequence (P11229 whole entry, looked up): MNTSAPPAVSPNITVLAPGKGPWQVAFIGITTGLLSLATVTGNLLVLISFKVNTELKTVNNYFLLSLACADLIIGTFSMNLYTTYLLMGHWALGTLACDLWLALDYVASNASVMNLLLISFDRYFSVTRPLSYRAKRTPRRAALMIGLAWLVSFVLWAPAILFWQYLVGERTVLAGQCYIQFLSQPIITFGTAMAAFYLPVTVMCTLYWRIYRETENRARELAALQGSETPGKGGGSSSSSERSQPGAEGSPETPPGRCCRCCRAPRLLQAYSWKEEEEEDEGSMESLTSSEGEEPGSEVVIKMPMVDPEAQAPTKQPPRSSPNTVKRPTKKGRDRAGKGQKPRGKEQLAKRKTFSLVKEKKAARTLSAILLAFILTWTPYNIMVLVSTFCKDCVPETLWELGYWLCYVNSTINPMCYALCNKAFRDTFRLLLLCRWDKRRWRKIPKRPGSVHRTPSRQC
Gonadotropin-releasing hormone receptor (Homo sapiens), sequence (P30968 whole entry, looked up): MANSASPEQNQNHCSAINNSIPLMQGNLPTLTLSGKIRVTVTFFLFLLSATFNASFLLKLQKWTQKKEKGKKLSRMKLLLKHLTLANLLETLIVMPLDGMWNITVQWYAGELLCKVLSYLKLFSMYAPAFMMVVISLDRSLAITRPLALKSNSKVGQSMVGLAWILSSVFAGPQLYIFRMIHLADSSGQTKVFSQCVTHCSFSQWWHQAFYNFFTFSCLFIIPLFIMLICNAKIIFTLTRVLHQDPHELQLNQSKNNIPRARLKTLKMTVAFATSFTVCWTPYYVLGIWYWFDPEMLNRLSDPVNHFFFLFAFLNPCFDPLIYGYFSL
Beta-2 adrenergic receptor (Homo sapiens), sequence (P07550 whole entry, looked up): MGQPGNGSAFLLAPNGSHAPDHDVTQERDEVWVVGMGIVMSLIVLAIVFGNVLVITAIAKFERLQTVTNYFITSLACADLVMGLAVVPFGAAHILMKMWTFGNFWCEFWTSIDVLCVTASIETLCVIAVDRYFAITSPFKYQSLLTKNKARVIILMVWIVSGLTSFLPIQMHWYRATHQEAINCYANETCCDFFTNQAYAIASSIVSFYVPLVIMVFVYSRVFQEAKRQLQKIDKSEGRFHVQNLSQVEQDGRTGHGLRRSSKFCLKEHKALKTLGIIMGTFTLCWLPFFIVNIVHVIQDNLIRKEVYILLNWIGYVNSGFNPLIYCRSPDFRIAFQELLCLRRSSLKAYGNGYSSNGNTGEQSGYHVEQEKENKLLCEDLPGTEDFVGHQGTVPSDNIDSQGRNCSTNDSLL

Regarding `CC1=C(C(=O)O)N2C(=O)[C@@H](NC(=O)[C@H](N)c3ccc(O)cc3)[C@H]2SC1`, the Potency result in [1], in assay [2], in assay [3], in assay [4], in [5] and in assay [6] was “inactive” throughout. Moreover, the Potency entry in assay [7], in assay [8], in assay [9], in [10], in assay [11] and in assay [12] was “inactive” throughout. For the same compound, the Potency entry in [13], in assay [14], in [15], in assay [16] and in assay [17] was “inactive” throughout.

For `CN(C)CCOC(c1ccccc1)c1ccccc1`, the Potency entry in [1], in [18], in assay [2], in assay [7], in assay [13] and in assay [14] was “inactive” in each case. Moreover, the Potency entry in [15], in [16] and in assay [17] was “inactive” in each case.

For the compound `CCCCCCCCCCCCSC#N`, the Potency entry in assay [1], in [2], in assay [3], in assay [4], in assay [5] and in assay [6] was “inactive” throughout. Further, the Potency entry in assay [7], in assay [8], in [9], in [10], in assay [11] and in assay [12] was “inactive” throughout. Further, the Potency entry in assay [13], in assay [15], in assay [16] and in assay [17] was “inactive” in each case.

`CN(C)C(=O)C(CCN1CCC(O)(c2ccc(Cl)cc2)CC1)(c1ccccc1)c1ccccc1`: the Potency result in assay [1], in assay [18], in [2], in assay [7], in assay [14] and in [16] was “inactive” in each case. For the same compound, the Potency result in assay [17] was “inactive”. For the same compound, in [15], the Potency was 11.9 µM (active).

For the compound `CN1[C@@H]2CC[C@@H]1CC(OC(=O)C(CO)c1ccccc1)C2` (some centres undefined), the Potency result in assay [1], in [18], in [2], in [13], in assay [14] and in assay [16] was “inactive” each time. Moreover, the Potency entry in [17] was “inactive”.

For the compound `COc1c2occc2cc2ccc(=O)oc12`, the Potency entry in [1], in assay [18], in assay [2], in [7], in assay [13] and in assay [14] was “inactive” throughout. Further, the Potency result in assay [15], in assay [19], in assay [16] and in [17] was “inactive” in each case.

On to `COC(=O)C1=C(C)NC(C)=C(C(=O)OC)C1c1ccccc1[N+](=O)[O-]`, for which the Potency entry in assay [1], in [18], in assay [2], in assay [7], in assay [13] and in assay [15] was “inactive” throughout. Also, in assay [16], the Potency result was “inactive”. Further, the Potency in [17] is 68.7 µM (active) and inactive.

Take `CS(=O)(=O)c1ccc([C@@H](O)[C@@H](CF)NC(=O)C(Cl)Cl)cc1`: the Potency entry in assay [1], in assay [18], in assay [2], in [7], in assay [9] and in [10] was “inactive” throughout. The Potency result in assay [11], in assay [12], in assay [14], in [15], in [19] and in assay [16] was “inactive” in each case. Further, the Potency result in assay [17] is “inactive”.

Consider `Cc1cc(NS(=O)(=O)c2ccc(N)cc2)no1`, for which the Potency entry in assay [1], in assay [18], in [13], in assay [14], in assay [15] and in assay [16] was “inactive” each time. Also, the Potency result in assay [17] is “inactive”.

`CCC(C)(C)C1CCC(O)CC1` (centres undefined): the Potency entry in assay [1], in assay [2], in [3], in assay [4], in assay [5] and in assay [6] was “inactive” each time. Further, the Potency entry in assay [7], in assay [8], in assay [9], in [10], in [11] and in [12] was “inactive” throughout. Also, the Potency result in assay [14], in assay [15], in assay [16] and in assay [17] was “inactive” in each case.

For the compound `Nc1ccc(N)c([N+](=O)[O-])c1`, the Potency entry in [9], in assay [11] and in assay [12] was “inactive” throughout.
